Source: PubChem BioAssay AID492963 (The Scripps Research Institute Molecular Screening Center, 2010)
Out of some 1,100 compounds screened, about 420 (38%) were called active. Rule as the data show it: active = inhibition above about 29%; inactive = the rest. A selection follows.

These molecules were tested against Orexin/Hypocretin receptor type 1 (Homo sapiens) (UniProt O43613) (assay: OX1R (HCRTR1) antagonists, confirmation, fluorescence, CHO/OX1R cells, Fluo-8 calcium, orexin A (AID 492963;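 also: 0% = agonist challenge alone and 100% = reference antagonist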)). Settings: orexin A calcium Fluo-8 fluorescence, at 5 µM, stronger effect = higher value.
Chain of Orexin/Hypocretin receptor type 1 (Homo sapiens) (O43613 whole entry, looked up): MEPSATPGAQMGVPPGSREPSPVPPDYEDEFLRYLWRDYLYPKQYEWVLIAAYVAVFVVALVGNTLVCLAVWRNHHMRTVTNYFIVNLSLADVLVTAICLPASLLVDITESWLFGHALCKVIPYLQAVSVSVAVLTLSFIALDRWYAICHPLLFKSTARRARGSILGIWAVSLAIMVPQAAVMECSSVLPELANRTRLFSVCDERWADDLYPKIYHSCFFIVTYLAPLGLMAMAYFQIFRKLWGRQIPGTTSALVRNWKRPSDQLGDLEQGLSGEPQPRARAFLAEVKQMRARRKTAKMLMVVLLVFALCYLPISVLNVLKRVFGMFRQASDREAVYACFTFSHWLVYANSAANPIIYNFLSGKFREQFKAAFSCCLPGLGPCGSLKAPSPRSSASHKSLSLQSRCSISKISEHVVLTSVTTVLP
With `O=C1c2ccccc2S(=O)(=O)N1CC(O)Cn1c2ccccc2c2ccccc21` (stereo not given) the inhibition was 29.4% (active).
For `O=C(NC(Cc1c[nH]c2ccccc12)C(=O)N/N=C/c1ccc(Br)cc1)c1cccs1` (stereo not given), the inhibition was 55.8% (active).
With `Cc1cccc(NS(=O)(=O)c2cccc(C(=O)NNC(=O)c3ccccc3O)c2)c1` the inhibition was 14.2% (inactive).
`CCOC(=O)N1CCN(C(=O)c2ccc(S(=O)(=O)Nc3cccc(C(F)(F)F)c3)cc2)CC1` was tested, and the inhibition was 15.2% (inactive).
For `Cc1ccc(S(=O)(=O)N2CCN(c3ncnc4ccccc34)CC2)cc1`, the inhibition was 15% (inactive).
With `CC1CCCN(CC(O)COCc2ccccc2)C1` (stereo not given) the inhibition was 5.05% (inactive).
For `CC1(C)C2CC=C(/C=N/NC(=O)C3CC3)C1C2` (stereo not given), the inhibition was -24.5% (inactive).
In the case of `Cc1ccc(NC(=O)COc2ccc(-n3ccnc3)cc2)cc1Cl`, the inhibition is reported as 22.1% (inactive).
With `CCn1c(SCC(=O)c2ccc3ccccc3c2)nnc1-c1cccs1` the inhibition was 29.5% (active).
With `S=c1[nH]nc(-c2cc(-c3ccccc3)n[nH]2)n1/N=C/c1c2ccccc2cc2ccccc12` the inhibition was 38.1% (active).
For `CC(=O)Nc1cccc(OCC(=O)/C=C2\N(C)c3ccccc3C2(C)C)c1`, the inhibition was 15.6% (inactive).
With `COc1cc(CN2CC(C)CC(C)C2)cc([N+](=O)[O-])c1O` (stereo not given) the inhibition was -4.4% (inactive).
In the case of `C/C(N)=C(/C#N)C(=O)COC(=O)c1cc(-c2ccc(C)cc2)nc2ccccc12`, the inhibition is reported as -4.02% (inactive).
For `COC(=O)c1sccc1NC(=O)CSc1ccccc1NS(=O)(=O)c1cc(Cl)ccc1Cl`, the inhibition was 21.5% (inactive).
For `Cc1cc(-c2ccc(C)c(S(=O)(=O)NC(C)Cc3ccco3)c2)on1` (stereo not given), the inhibition was 0.43% (inactive).
For `CN(c1ccccc1)S(=O)(=O)c1cccc(NC(=O)Cc2ccc(Cl)cc2)c1`, the inhibition was 26% (inactive).
In the case of `O=C(Nc1cccc2cccnc12)c1cccc(N2C(=O)CCC2=O)c1`, the inhibition is reported as 33.2% (active).
With `O=C(Nc1cccc(NC(=O)N2CCN(c3ccccc3)CC2)c1)N1CCN(c2ccccc2)CC1` the inhibition was 37.3% (active).
In the case of `CCOc1cc(/C=C(\C#N)c2nc(-c3cccs3)c(NC(C)=O)s2)ccc1O`, the inhibition is reported as 18% (inactive).
With `CCOC(=O)c1cccc(NC(=O)CN(c2ccc(C)cc2)S(=O)(=O)c2c(C)noc2C)c1` the inhibition was 5.21% (inactive).
In the case of `COc1cc2ccccc2cc1C(=O)Nc1ccc(N2CCOCC2)cc1`, the inhibition is reported as -1.28% (inactive).
`CC(Oc1ccc2ccccc2c1)C(=O)NNC(=S)NC(=O)c1ccco1` (stereo not given) was tested, and the inhibition was 5.25% (inactive).
For `NC(=O)C1=C[C@@H](c2ccc3c(c2)OCO3)C[C@@H](OCCCCO)O1`, the inhibition was 1.6% (inactive).
For `CCOC(=O)N1CCN(c2cc(C)c([N+](=O)[O-])cc2F)CC1`, the inhibition was 17.3% (inactive).
For `CCOc1ccc(/C=C/C(=O)OCC(=O)c2ccccc2OC)cc1OC`, the inhibition was 36.1% (active).
In the case of `COc1ccccc1CNC(=O)C1CCCN(S(=O)(=O)c2cccc3cccnc23)C1` (stereo not given), the inhibition is reported as -1.33% (inactive).
With `CCC(=O)N(C)C(c1ccccc1Cl)c1nnnn1-c1c(C)cccc1C` (stereo not given) the inhibition was 21.7% (inactive).
`CCOC(=O)c1c(-c2ccc(C)cc2C)csc1NC(=O)CSc1nnnn1C` was tested, and the inhibition was -17.1% (inactive).
With `O=C(N/N=C/c1c(Cl)[nH]c2ccccc12)c1sc2ccccc2c1Cl` the inhibition was 79% (active).
With `CC(C)(C)NC(=O)CN(C(=O)c1csnn1)c1ccccc1-c1ccccc1` the inhibition was 18.8% (inactive).
With `Nc1nc(COC(=O)CCC(=O)c2ccc(Cl)cc2)nc(Nc2ccccc2)n1` the inhibition was 19.1% (inactive).
For `O=C(Cn1[nH]c(=O)c2ccccc2c1=O)Nc1cccc(-c2nnc3n2CCCCC3)c1`, the inhibition was 24.9% (inactive).
In the case of `Cc1ccc2c(C)c(C(=O)N(C)CCC3CCCCO3)oc2c1C` (stereo not given), the inhibition is reported as -17.4% (inactive).
For `O=C1C=C(c2ccc(Cl)cc2)C(=O)N1Nc1ccccc1`, the inhibition was 57% (active).
In the case of `N#CC(=C1SC=CS1)c1nc(-c2ccccc2)cs1`, the inhibition is reported as 87.3% (active).
In the case of `CCCCCCCC(=O)NC(Nc1ccccc1OC)C(Cl)(Cl)Cl` (stereo not given), the inhibition is reported as -23.5% (inactive).
For `c1coc(CNc2ncnc3ccccc23)c1`, the inhibition was 24.7% (inactive).
With `COc1cccc(C(=O)NC(=O)Nc2nc(C)cc(C(F)(F)F)n2)c1` the inhibition was 35% (active).
`N#Cc1nc(-c2cccc3ccccc23)oc1N` was tested, and the inhibition was 40.6% (active).
With `COc1ccc2[nH]cc(/C=C(/C#N)S(=O)(=O)c3ccccc3)c2c1` the inhibition was 8.34% (inactive).
`Cc1cccc(NC(=O)Nc2cccc(Oc3c(F)c(F)c(F)c(F)c3F)c2)c1` was tested, and the inhibition was 12.1% (inactive).
`Cc1cc(C(=O)NC2CCCc3c2cnn3-c2cccc(C)c2C)c(C)o1` (stereo not given) was tested, and the inhibition was 27.6% (inactive).
In the case of `COc1cccc(/C=N/Nc2cc(C)nc(-c3ccccc3O)n2)c1O`, the inhibition is reported as 69.7% (active).
`COCc1c(C(=O)OCC(=O)Nc2ccc(OC(F)F)cc2)oc2ccccc12` was tested, and the inhibition was 26.3% (inactive).
For `Cc1cc(N2CCCC2=O)cc(C)c1S(N)(=O)=O`, the inhibition was 1.01% (inactive).
With `Cc1ccccc1S(=O)(=O)N1[C@@H](c2cccc(Cl)c2)C(C(=O)O)=CC[C@H]1c1ccc(Cl)cc1` the inhibition was 43.3% (active).
With `COc1ccc(/C=C/C(=O)c2ccc(NS(=O)(=O)c3ccc(C)cc3)cc2)cc1O` the inhibition was 42.2% (active).
`N#C/C(=C/c1ccc(N2CCCCC2)o1)C(=O)NCCc1c[nH]c2ccccc12` was tested, and the inhibition was 48.7% (active).
With `CCc1ccccc1OCC(=O)Nc1ccc(C)c(S(=O)(=O)N2CCCCCC2)c1` the inhibition was 5.4% (inactive).
For `C=CCn1c(SCC(=O)Nc2nc3ccccc3s2)nnc1-c1ccccc1O`, the inhibition was 48% (active).
With `CCOc1ccc(CCNC(=O)C(CC)n2nc(C)n3c(cc4sccc43)c2=O)cc1OCC` (stereo not given) the inhibition was 25.3% (inactive).
For `CCCCC(=O)NNC(=S)NC(=O)C(c1ccccc1)c1ccccc1`, the inhibition was 58.6% (active).
In the case of `COc1cccc(/C=N/NC(=O)c2[nH]nc3c2CCc2ccccc2-3)c1O`, the inhibition is reported as 20.3% (inactive).
For `O=C(CCCN1CCc2[nH]c3ccc(F)cc3c2C1)c1ccc(F)cc1`, the inhibition was 26.4% (inactive).
In the case of `CCCc1nc2c(c(=O)c3ccccc3n2C)c(=O)n1C1CCCCCC1`, the inhibition is reported as 9.14% (inactive).
In the case of `N/C(=N\OC(=O)Nc1ccc(Cl)c(Cl)c1)c1ncc(C(F)(F)F)cc1Cl`, the inhibition is reported as 29% (active).
With `COc1ccc2sc(-c3ccc(N(C)C)cc3)c(C#CCO)c2c1` the inhibition was 25.9% (inactive).
`O=C(OC1CCOC1=O)c1ccc(-c2nc3ccccc3s2)s1` (stereo not given) was tested, and the inhibition was 43.4% (active).
In the case of `S=C(NCc1ccc(Cl)cc1)NC12CC3CC(CC(C3)C1)C2`, the inhibition is reported as 10.8% (inactive).
With `Cc1cc(C)cc(NC(=O)C2CCCN2S(=O)(=O)c2cccc3cccnc23)c1` (stereo not given) the inhibition was 62.9% (active).
With `N#C/C(=C1\CCCN1)c1nc(-c2ccccc2)cs1` the inhibition was 40% (active).
With `O=C(N/N=C/c1sc(N2CCCCC2)nc1-c1cccs1)c1cccnc1` the inhibition was 48.1% (active).
With `Cn1c(N)c(C(=O)COC(=O)c2ccc3ccccc3c2)c(=O)n(C)c1=O` the inhibition was 30.5% (active).
With `COc1ccc(N2CC(C(=O)NCCN3C(=O)S/C(=C\c4cccnc4)C3=O)CC2=O)c(OC)c1` (stereo not given) the inhibition was 26.6% (inactive).
With `CCCN(CC(=O)Nc1ccccc1OC)C(=O)CCC(=O)c1ccc(F)cc1` the inhibition was 1.45% (inactive).
